PMC12529666, “Dysregulation of AGO2-miRNA dynamics underlies the AGO2-associated Lessel–Kreienkamp syndrome”
Substitutions are numbered along the chain they refer to.

B1: GCGTTCTG (ssRNA)
RNA 1: GAGUUCUACAGUCCGACGAUCCCAACGCGUUCUGCACCUGGAAUUCUCGGGUGCCAA
RNA 2: UGGAGUGUGACAAUGGUGUUUG
DNA 1: GATCGTCGGACTGTAGAACTC
DNA 2: TTGGCACCCGAGAATTCCA
modifications: constant regions annealed to DNA blockers; guide miR-122 5' phosphate
B2: ATGCCCTG (ssRNA)
RNA 1: B1 RNA 1 with G27A, C28U, U30C, U31C
RNA 2: UGGAGUGUGACAAUGGUGUUUG
DNA 1: GATCGTCGGACTGTAGAACTC
DNA 2: TTGGCACCCGAGAATTCCA
modifications: constant regions annealed to DNA blockers; guide miR-122 5' phosphate
B3: GCGTCTCG (ssRNA)
RNA 1: B1 RNA 1 with U31C, C32U, U33C
RNA 2: UGGAGUGUGACAAUGGUGUUUG
DNA 1: GATCGTCGGACTGTAGAACTC
DNA 2: TTGGCACCCGAGAATTCCA
modifications: constant regions annealed to DNA blockers; guide miR-122 5' phosphate
B4: GTATCTCG (ssRNA)
RNA 1: B1 RNA 1 with C28U, G29A, U31C, C32U, U33C
RNA 2: UGGAGUGUGACAAUGGUGUUUG
DNA 1: GATCGTCGGACTGTAGAACTC
DNA 2: TTGGCACCCGAGAATTCCA
modifications: constant regions annealed to DNA blockers; guide miR-122 5' phosphate
B5: ATATTTCG (ssRNA)
RNA 1: B1 RNA 1 with G27A, C28U, G29A, C32U, U33C
RNA 2: UGGAGUGUGACAAUGGUGUUUG
DNA 1: GATCGTCGGACTGTAGAACTC
DNA 2: TTGGCACCCGAGAATTCCA
modifications: constant regions annealed to DNA blockers; guide miR-122 5' phosphate
B6: GTACCTTA (ssRNA)
RNA 1: B1 RNA 1 with C28U, G29A, U30C, U31C, C32U, G34A
RNA 2: UGGAGUGUGACAAUGGUGUUUG
DNA 1: GATCGTCGGACTGTAGAACTC
DNA 2: TTGGCACCCGAGAATTCCA
modifications: constant regions annealed to DNA blockers; guide miR-122 5' phosphate
B7: ATATCCTG (ssRNA)
RNA 1: B1 RNA 1 with G27A, C28U, G29A, U31C
RNA 2: UGGAGUGUGACAAUGGUGUUUG
DNA 1: GATCGTCGGACTGTAGAACTC
DNA 2: TTGGCACCCGAGAATTCCA
modifications: constant regions annealed to DNA blockers; guide miR-122 5' phosphate
B8: GTATTTTG (ssRNA)
RNA 1: B1 RNA 1 with C28U, G29A, C32U
RNA 2: UGGAGUGUGACAAUGGUGUUUG
DNA 1: GATCGTCGGACTGTAGAACTC
DNA 2: TTGGCACCCGAGAATTCCA
modifications: constant regions annealed to DNA blockers; guide miR-122 5' phosphate
B9: ATGTCTTG (ssRNA)
RNA 1: B1 RNA 1 with G27A, C28U, U31C, C32U
RNA 2: UGGAGUGUGACAAUGGUGUUUG
DNA 1: GATCGTCGGACTGTAGAACTC
DNA 2: TTGGCACCCGAGAATTCCA
modifications: constant regions annealed to DNA blockers; guide miR-122 5' phosphate
B10: GTATCTTA (ssRNA)
RNA 1: B1 RNA 1 with C28U, G29A, U31C, C32U, G34A
RNA 2: UGGAGUGUGACAAUGGUGUUUG
DNA 1: GATCGTCGGACTGTAGAACTC
DNA 2: TTGGCACCCGAGAATTCCA
modifications: constant regions annealed to DNA blockers; guide miR-122 5' phosphate
B11: GTATCCCG (ssRNA)
RNA 1: B1 RNA 1 with C28U, G29A, U31C, U33C
RNA 2: UGGAGUGUGACAAUGGUGUUUG
DNA 1: GATCGTCGGACTGTAGAACTC
DNA 2: TTGGCACCCGAGAATTCCA
modifications: constant regions annealed to DNA blockers; guide miR-122 5' phosphate
B12: GCATCCTG (ssRNA)
RNA 1: B1 RNA 1 with G29A, U31C
RNA 2: UGGAGUGUGACAAUGGUGUUUG
DNA 1: GATCGTCGGACTGTAGAACTC
DNA 2: TTGGCACCCGAGAATTCCA
modifications: constant regions annealed to DNA blockers; guide miR-122 5' phosphate
B13: ACGCCCCG (ssRNA)
RNA 1: B1 RNA 1 with G27A, U30C, U31C, U33C
RNA 2: UGGAGUGUGACAAUGGUGUUUG
DNA 1: GATCGTCGGACTGTAGAACTC
DNA 2: TTGGCACCCGAGAATTCCA
modifications: constant regions annealed to DNA blockers; guide miR-122 5' phosphate
B14: ATGTTCTG (ssRNA)
RNA 1: B1 RNA 1 with G27A, C28U
RNA 2: UGGAGUGUGACAAUGGUGUUUG
DNA 1: GATCGTCGGACTGTAGAACTC
DNA 2: TTGGCACCCGAGAATTCCA
modifications: constant regions annealed to DNA blockers; guide miR-122 5' phosphate
B15: ATACCCCG (ssRNA)
RNA 1: B1 RNA 1 with G27A, C28U, G29A, U30C, U31C, U33C
RNA 2: UGGAGUGUGACAAUGGUGUUUG
DNA 1: GATCGTCGGACTGTAGAACTC
DNA 2: TTGGCACCCGAGAATTCCA
modifications: constant regions annealed to DNA blockers; guide miR-122 5' phosphate
B16: ATGCCTCG (ssRNA)
RNA 1: B1 RNA 1 with G27A, C28U, U30C, U31C, C32U, U33C
RNA 2: UGGAGUGUGACAAUGGUGUUUG
DNA 1: GATCGTCGGACTGTAGAACTC
DNA 2: TTGGCACCCGAGAATTCCA
modifications: constant regions annealed to DNA blockers; guide miR-122 5' phosphate
B17: GCGTTTTG (ssRNA)
RNA 1: B1 RNA 1 with C32U
RNA 2: UGGAGUGUGACAAUGGUGUUUG
DNA 1: GATCGTCGGACTGTAGAACTC
DNA 2: TTGGCACCCGAGAATTCCA
modifications: constant regions annealed to DNA blockers; guide miR-122 5' phosphate
B18: ATACCTTG (ssRNA)
RNA 1: B1 RNA 1 with G27A, C28U, G29A, U30C, U31C, C32U
RNA 2: UGGAGUGUGACAAUGGUGUUUG
DNA 1: GATCGTCGGACTGTAGAACTC
DNA 2: TTGGCACCCGAGAATTCCA
modifications: constant regions annealed to DNA blockers; guide miR-122 5' phosphate
B19: ACATCTCG (ssRNA)
RNA 1: B1 RNA 1 with G27A, G29A, U31C, C32U, U33C
RNA 2: UGGAGUGUGACAAUGGUGUUUG
DNA 1: GATCGTCGGACTGTAGAACTC
DNA 2: TTGGCACCCGAGAATTCCA
modifications: constant regions annealed to DNA blockers; guide miR-122 5' phosphate
B20: GTGTCCTG (ssRNA)
RNA 1: B1 RNA 1 with C28U, U31C
RNA 2: UGGAGUGUGACAAUGGUGUUUG
DNA 1: GATCGTCGGACTGTAGAACTC
DNA 2: TTGGCACCCGAGAATTCCA
modifications: constant regions annealed to DNA blockers; guide miR-122 5' phosphate
B21: GTGTTCTG (ssRNA)
RNA 1: B1 RNA 1 with C28U
RNA 2: UGGAGUGUGACAAUGGUGUUUG
DNA 1: GATCGTCGGACTGTAGAACTC
DNA 2: TTGGCACCCGAGAATTCCA
modifications: constant regions annealed to DNA blockers; guide miR-122 5' phosphate
B22: ATATTTTG (ssRNA)
RNA 1: B1 RNA 1 with G27A, C28U, G29A, C32U
RNA 2: UGGAGUGUGACAAUGGUGUUUG
DNA 1: GATCGTCGGACTGTAGAACTC
DNA 2: TTGGCACCCGAGAATTCCA
modifications: constant regions annealed to DNA blockers; guide miR-122 5' phosphate
B23: ATACCTTA (ssRNA)
RNA 1: B1 RNA 1 with G27A, C28U, G29A, U30C, U31C, C32U, G34A
RNA 2: UGGAGUGUGACAAUGGUGUUUG
DNA 1: GATCGTCGGACTGTAGAACTC
DNA 2: TTGGCACCCGAGAATTCCA
modifications: constant regions annealed to DNA blockers; guide miR-122 5' phosphate

What follows are binders tested against AGO2 L192P (Homo sapiens, UniProt Q9UKV8 1-859, L192P;S387D;S824A;S828D;S831D;S834A) (assay: RNA Bind-n-Seq (nitrocellulose filter binding and sequencing); miR-122 guide loaded in AGO2; 60 min incubation; 30 mM Tris pH 8.0, 100 mM potassium acetate, 2 mM magnesium acetate, 0.5 mM TCEP, 0.005% NP-40, 0.01 mg/ml yeast tRNA; 3 nM AGO2-miR-122, 100 nM RNA library; 60; high values mean tight binding). Conditions: protein: recombinant; tags: His6 (N-terminal, pFastBac HTA).
AGO2 L192P, sequence (Q9UKV8 whole entry L192P/S387D/S824A/S828D/S831D/S834A): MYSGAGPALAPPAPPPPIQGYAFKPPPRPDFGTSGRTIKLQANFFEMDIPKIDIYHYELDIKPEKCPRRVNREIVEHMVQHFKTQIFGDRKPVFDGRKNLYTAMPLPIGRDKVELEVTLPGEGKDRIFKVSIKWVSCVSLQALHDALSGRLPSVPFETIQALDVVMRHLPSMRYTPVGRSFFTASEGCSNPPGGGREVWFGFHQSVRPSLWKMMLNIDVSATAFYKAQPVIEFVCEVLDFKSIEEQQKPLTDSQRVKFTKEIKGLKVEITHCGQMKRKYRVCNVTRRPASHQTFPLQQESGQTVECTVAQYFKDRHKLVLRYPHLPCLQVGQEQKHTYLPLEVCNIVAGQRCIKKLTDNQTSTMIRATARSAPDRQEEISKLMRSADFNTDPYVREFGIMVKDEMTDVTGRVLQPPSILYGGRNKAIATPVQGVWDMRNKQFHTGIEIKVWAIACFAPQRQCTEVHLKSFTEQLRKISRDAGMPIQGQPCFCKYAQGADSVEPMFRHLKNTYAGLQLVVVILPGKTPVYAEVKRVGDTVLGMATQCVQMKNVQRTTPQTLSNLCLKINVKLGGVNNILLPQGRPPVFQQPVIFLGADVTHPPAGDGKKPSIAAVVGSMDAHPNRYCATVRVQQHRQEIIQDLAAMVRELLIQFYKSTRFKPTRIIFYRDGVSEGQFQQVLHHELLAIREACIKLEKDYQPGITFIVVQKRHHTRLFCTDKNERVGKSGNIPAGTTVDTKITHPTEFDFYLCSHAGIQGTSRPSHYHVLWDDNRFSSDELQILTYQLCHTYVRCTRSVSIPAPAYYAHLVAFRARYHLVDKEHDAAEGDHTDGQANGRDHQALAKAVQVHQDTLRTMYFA
Procedure, shortened: (§1)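 His-tagged AGO2 was expressed in Sf9 insect cells by baculovirus, loaded with a synthetic guide RNA, and purified by Ni-NTA and a biotinylated capture oligo. Bound RNA was extracted, reverse-transcribed, barcode-amplified and Illumina-sequenced. Fold enrichment is each sequence's read fraction divided by its input-library read fraction.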
In the case of B1, the binding signal is reported as 0.348 fold enrichment over input.
In the case of B2, the binding signal is reported as 0.377 fold enrichment over input.
B3 was tested, and the binding signal was 0.345 fold enrichment over input.
For B4, the binding signal was 0.333 fold enrichment over input.
With B5 the binding signal was 0.414 fold enrichment over input.
B6 was tested, and the binding signal was 0.445 fold enrichment over input.
In the case of B7, the binding signal is reported as 0.349 fold enrichment over input.
B8 was tested, and the binding signal was 0.384 fold enrichment over input.
For B9, the binding signal was 0.357 fold enrichment over input.
In the case of B10, the binding signal is reported as 0.457 fold enrichment over input.
In the case of B11, the binding signal is reported as 0.354 fold enrichment over input.
With B12 the binding signal was 0.336 fold enrichment over input.
With B13 the binding signal was 0.391 fold enrichment over input.
For B14, the binding signal was 0.362 fold enrichment over input.
With B15 the binding signal was 0.382 fold enrichment over input.
With B16 the binding signal was 0.34 fold enrichment over input.
With B17 the binding signal was 0.362 fold enrichment over input.
For B18, the binding signal was 0.418 fold enrichment over input.
With B19 the binding signal was 0.347 fold enrichment over input.
B20 was tested, and the binding signal was 0.335 fold enrichment over input.
In the case of B21, the binding signal is reported as 0.352 fold enrichment over input.
B22 was tested, and the binding signal was 0.369 fold enrichment over input.
With B23 the binding signal was 0.475 fold enrichment over input.

Each binder was assayed against AGO2 A367P (Homo sapiens, UniProt Q9UKV8 1-859, A367P;S387D;S824A;S828D;S831D;S834A) in the same assay as above. Conditions: protein: recombinant; tags: His6 (N-terminal, pFastBac HTA).
AGO2 A367P, sequence (Q9UKV8 whole entry A367P/S387D/S824A/S828D/S831D/S834A): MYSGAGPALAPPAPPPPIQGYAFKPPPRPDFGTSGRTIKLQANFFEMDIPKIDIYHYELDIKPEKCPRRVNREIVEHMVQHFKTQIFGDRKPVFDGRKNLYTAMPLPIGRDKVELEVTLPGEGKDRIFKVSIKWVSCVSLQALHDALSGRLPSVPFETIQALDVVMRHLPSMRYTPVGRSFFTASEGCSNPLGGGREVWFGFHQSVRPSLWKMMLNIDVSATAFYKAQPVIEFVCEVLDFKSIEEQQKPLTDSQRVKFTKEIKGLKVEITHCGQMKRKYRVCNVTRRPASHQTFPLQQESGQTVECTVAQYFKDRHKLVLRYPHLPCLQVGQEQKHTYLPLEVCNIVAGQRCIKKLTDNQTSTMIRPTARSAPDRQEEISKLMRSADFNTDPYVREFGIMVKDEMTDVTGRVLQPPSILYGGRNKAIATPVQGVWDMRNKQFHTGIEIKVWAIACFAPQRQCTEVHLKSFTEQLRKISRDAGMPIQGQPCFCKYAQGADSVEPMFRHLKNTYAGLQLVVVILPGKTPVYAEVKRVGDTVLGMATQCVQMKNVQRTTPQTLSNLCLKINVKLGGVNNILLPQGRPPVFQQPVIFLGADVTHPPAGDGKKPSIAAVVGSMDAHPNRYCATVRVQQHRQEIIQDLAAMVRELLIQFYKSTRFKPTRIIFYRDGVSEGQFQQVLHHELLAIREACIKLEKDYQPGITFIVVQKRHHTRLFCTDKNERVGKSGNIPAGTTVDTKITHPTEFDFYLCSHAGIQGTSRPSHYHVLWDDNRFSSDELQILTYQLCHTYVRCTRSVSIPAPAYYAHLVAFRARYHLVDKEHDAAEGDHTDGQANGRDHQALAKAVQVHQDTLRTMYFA
Procedure, shortened: as §1
B1 was tested, and the binding signal was 0.135 fold enrichment over input.
B2 was tested, and the binding signal was 0.137 fold enrichment over input.
In the case of B3, the binding signal is reported as 0.138 fold enrichment over input.
With B4 the binding signal was 0.128 fold enrichment over input.
For B5, the binding signal was 0.135 fold enrichment over input.
B6 was tested, and the binding signal was 0.167 fold enrichment over input.
B8 was tested, and the binding signal was 0.131 fold enrichment over input.
With B9 the binding signal was 0.128 fold enrichment over input.
With B10 the binding signal was 0.174 fold enrichment over input.
For B11, the binding signal was 0.122 fold enrichment over input.
B12 was tested, and the binding signal was 0.13 fold enrichment over input.
In the case of B13, the binding signal is reported as 0.155 fold enrichment over input.
With B14 the binding signal was 0.132 fold enrichment over input.
For B15, the binding signal was 0.14 fold enrichment over input.
In the case of B16, the binding signal is reported as 0.134 fold enrichment over input.
For B17, the binding signal was 0.136 fold enrichment over input.
B18 was tested, and the binding signal was 0.125 fold enrichment over input.
With B19 the binding signal was 0.134 fold enrichment over input.
In the case of B20, the binding signal is reported as 0.124 fold enrichment over input.
B21 was tested, and the binding signal was 0.132 fold enrichment over input.
For B22, the binding signal was 0.149 fold enrichment over input.
In the case of B23, the binding signal is reported as 0.166 fold enrichment over input.

Each binder was assayed against AGO2 T357M (Homo sapiens, UniProt Q9UKV8 1-859, T357M;S387D;S824A;S828D;S831D;S834A) in the same assay as above. Conditions: protein: recombinant; tags: His6 (N-terminal, pFastBac HTA).
AGO2 T357M, sequence (Q9UKV8 whole entry T357M/S387D/S824A/S828D/S831D/S834A): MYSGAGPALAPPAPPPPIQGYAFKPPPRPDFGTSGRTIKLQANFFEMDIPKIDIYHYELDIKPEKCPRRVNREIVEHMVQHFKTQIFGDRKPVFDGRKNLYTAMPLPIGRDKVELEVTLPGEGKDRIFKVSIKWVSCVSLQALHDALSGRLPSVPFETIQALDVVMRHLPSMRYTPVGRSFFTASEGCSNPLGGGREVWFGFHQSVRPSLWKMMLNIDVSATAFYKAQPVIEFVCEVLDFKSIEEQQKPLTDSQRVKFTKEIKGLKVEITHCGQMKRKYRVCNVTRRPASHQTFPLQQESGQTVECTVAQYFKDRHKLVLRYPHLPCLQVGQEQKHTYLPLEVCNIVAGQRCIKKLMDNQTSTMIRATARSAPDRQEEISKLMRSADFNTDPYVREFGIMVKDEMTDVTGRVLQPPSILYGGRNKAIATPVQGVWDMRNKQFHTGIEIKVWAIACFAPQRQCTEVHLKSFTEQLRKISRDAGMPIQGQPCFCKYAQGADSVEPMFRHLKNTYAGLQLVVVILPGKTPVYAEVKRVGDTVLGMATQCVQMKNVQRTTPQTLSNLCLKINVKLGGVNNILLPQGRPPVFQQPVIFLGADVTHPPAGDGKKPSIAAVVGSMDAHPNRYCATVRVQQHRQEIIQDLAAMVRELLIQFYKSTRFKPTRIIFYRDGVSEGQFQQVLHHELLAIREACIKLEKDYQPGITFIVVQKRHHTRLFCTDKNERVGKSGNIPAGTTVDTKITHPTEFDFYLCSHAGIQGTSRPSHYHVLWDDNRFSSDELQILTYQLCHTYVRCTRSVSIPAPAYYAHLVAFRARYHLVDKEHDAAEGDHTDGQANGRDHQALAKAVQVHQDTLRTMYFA
Procedure, shortened: as §1
B1 was tested, and the binding signal was 0.496 fold enrichment over input.
In the case of B2, the binding signal is reported as 0.463 fold enrichment over input.
B3 was tested, and the binding signal was 0.498 fold enrichment over input.
For B4, the binding signal was 0.424 fold enrichment over input.
For B5, the binding signal was 0.6 fold enrichment over input.
With B6 the binding signal was 0.599 fold enrichment over input.
For B7, the binding signal was 0.475 fold enrichment over input.
For B8, the binding signal was 0.514 fold enrichment over input.
For B9, the binding signal was 0.449 fold enrichment over input.
B10 was tested, and the binding signal was 0.596 fold enrichment over input.
With B11 the binding signal was 0.399 fold enrichment over input.
B12 was tested, and the binding signal was 0.437 fold enrichment over input.
For B13, the binding signal was 0.524 fold enrichment over input.
B14 was tested, and the binding signal was 0.487 fold enrichment over input.
For B15, the binding signal was 0.471 fold enrichment over input.
For B16, the binding signal was 0.474 fold enrichment over input.
With B17 the binding signal was 0.536 fold enrichment over input.
For B18, the binding signal was 0.573 fold enrichment over input.
For B19, the binding signal was 0.37 fold enrichment over input.
In the case of B20, the binding signal is reported as 0.452 fold enrichment over input.
In the case of B21, the binding signal is reported as 0.47 fold enrichment over input.
In the case of B22, the binding signal is reported as 0.584 fold enrichment over input.
B23 was tested, and the binding signal was 0.561 fold enrichment over input.
